Reference: PubChem BioAssay AID2288 (National Center for Advancing Translational Sciences (NCATS), 2010)
Out of some 340,000 compounds screened, fewer than 10 were called active. Roughly 2% stayed inconclusive and do not appear here. Calls come from the whole dose curve; as a rule, active = well fitted curve in the direction sought with a large enough effect; inconclusive = small, poorly fitted or top-dose-only effect, or another doubt; inactive = no such curve, though single readings can be large or run the other way. The list is a sample of the results.

experiment: qHTS Assay for Modulators of miRNAs and/orActivators of miR-21; conditions: HeLa miR-21 FLuc reporter, luciferase, 48 h; series mostly up to 38.3 µM;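 note: miR-21 action dims this reporter so a rising signal means less miR-21 action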
Excerpt: MLSCN Grant: 1 R21 NS059478-01 Assay Provider: Qihong Huang, The Wistar Institute NCGC Assay Overview: MicroRNAs (miRNAs) are endogenously encoded small (~20-25 nucleotides), nonprotein-coding RNAs that are involved in post-transcriptional repression of target messenger RNAs (mRNAs) (Le and Hannon, 2004). Estimated to be involved in the regulation of 30% of all protein-coding mRNAs (Filipowicz et al., 2008), miRNAs play a significant role in many biological processes including cellular differentiation and tissue development (Ghildiyal and Zamore, 2009).
NCGC Assay Protocol Summary: Reagents: HeLa cells stably expressing firefly luciferase (FLuc) under the control of a CMV promoter (upstream) and a miR-21 binding sequence directly downstream of the gene. These cells endogenously express miR-21. Control compounds used were compound C3 (provided by collaborator), N6-phenyladenosine (MP Biomedicals, 0215379625), and DMSO. Assay Summary: 6uL of HeLa miR-21-FLuc cells in assay buffer (DMEM, Invitrogen #21063-029; 10% FBS, HyClone #SH30071.03) were dispensed at 2000cells/well (3.3 x 10^5 cells/mL) into Greiner solid-white TC-treated 1536-well plates using a Multidrop Combi (Thermo Fisher Scientific). Plates were incubated for one hour at 37 degree Celsius, 95% humidity, 5% CO2. These assay plates were then treated with 23nL of compound or DMSO using a Kalypsys pin tool, which allows for delivery of a 24-point titration of each compound to the assay plate, with a final compound concentration ranging from approximately 40uM to 5pM. Assay plates were then incubated for 48 hours. After incubation, plates were allowed to come to RT for one hour prior to delivery of 3uL of 3X luciferase detection reagent. After a 15 minute incubation to allow for cell lysis, luciferase activity was measured using a ViewLux CCD imager (PerkinElmer), with an average exposure time of 2-12 seconds. Keywords: NIH Roadmap, MLPCN, MLSMR, qHTS, miR-21, microRNA, firefly luciferase, FLuc.

outcome, inactive:
COc1ccc(-c2[nH]c3c(c2-c2c(-n4cccc4)n(C)c(=O)n(C)c2=O)c(=O)n(C)c(=O)n3C)cc1
O=c1c2cccnc2n(Cc2cccc(F)c2)c(=O)n1Cc1ccccc1Cl
Cc1ccc(-c2nc(Cn3c(=O)cc(-c4ccccc4)c4c(C)nn(C)c43)c(C)o2)cc1
COC(=O)c1c(NC(=O)C(C)Oc2ccc(Cl)c(C)c2)sc(C)c1C (centres undefined)
Cc1cccc(Cn2c(SCc3ccc(C(=O)N4CCC(C)CC4)cc3)nc3ccncc32)c1
CCc1cnc2c(c1SCC(=O)c1ccccc1)c(=O)n(C)c(=O)n2C
CC(C)c1ccc(NC(=O)c2ccc(Cn3nc(N4CCN(c5ccccc5)CC4)ccc3=O)o2)cc1
Cc1ccc(-c2nnc3c4ccccc4c(C)nn23)cc1NC(=O)c1cccc(Br)c1
CC(=O)c1ccc(NC(c2ccc(F)cc2)c2nnc(-c3ccccc3)o2)cc1 (centres undefined)
CCN(C(=O)Cn1cnc2sc(C)c(S(=O)(=O)N3CCN(c4ncccn4)CC3)c2c1=O)c1ccccc1F
Cc1cccc(N2CCN(C3=C(c4ccccc4)C(=O)c4ccccc43)CC2)c1C
COc1cccc(NC(=O)c2csnn2)c1
N#C/C(=C\c1cccc(F)c1)c1nc(-c2cc3c(ccc4ccccc43)oc2=O)cs1
CC(=O)c1ccc(NC(=O)C2CCN(S(=O)(=O)c3c(C)noc3/C=C/c3ccc(C)cc3)CC2)cc1
CCOc1ccccc1C(=O)NC1(C(F)(F)F)C(=O)Nc2c1c(=O)[nH]c(=O)n2-c1ccc(F)cc1 (centres undefined)
O=C1CN(C(=O)Nc2ccccc2C(F)(F)F)C(c2ccccc2)c2c(sc3c2CCCC3)N1 (centres undefined)
O=C1OC(C(=O)Nc2cccc(Br)c2)Cc2ccccc21 (centres undefined)
O=C(CCOc1ccccc1)N(Cc1cccnc1)c1nc2ccc(Cl)cc2s1
CC(C)(C)NC(=O)CSc1nc(-c2ccc(F)cc2)cc(C(F)(F)F)n1
O=C(CSc1nc2nccnc2c(=O)n1CCc1c[nH]c2ccccc12)Nc1ccccc1F
Cn1c(SCC(=O)N2CCCc3ccccc32)ncc(C(=O)Nc2ccc(F)cc2)c1=O
Cc1ccc(Cl)cc1N(C)C(=O)Cn1nc(Cc2cccnc2)c2ccccc2c1=O
COc1ccc(SCc2cc(=O)c3ccc(C)c(C)c3[nH]2)cc1
Cc1cccc(OCCSc2nc3ccccc3n2CC(=O)N2CCCCC2)c1C
COc1ccc(NC(=O)C(c2ccccc2)N2Cc3ccccc3C2=O)cc1 (centres undefined)
CCCN1CN=C(NS(=O)(=O)c2ccc(NC(C)=O)cc2)NC1
COc1ccc(-c2nn3c(=O)cc(CN4CCN(C(=O)c5ccc(OC)c(OC)c5)CC4)nc3s2)cc1
CCOC(=O)c1c(C)[nH]c(C)c1S(=O)(=O)N(C)CC(=O)N1CCN(c2ccccc2)CC1
COc1ccc2c(c1)c(=O)c(C(=O)c1ccccc1)cn2CC(=O)Nc1ccc2c(c1)OCCO2
Cc1ccc(CNS(=O)(=O)c2ccc(C(=O)N(C)C)s2)cc1
COc1ccc(-c2c3c(=O)n(C)c(=O)n(C)c3c3c(C)nc4ccccc4n23)cc1
Cc1ccc(CN(C(=O)COc2ccc(Cl)cc2C)C2CCS(=O)(=O)C2)o1 (centres undefined)
Cc1ccc(NC(=O)c2ccc3[nH]c(C)cc(=O)c3c2)c(C)c1
Cc1ccccc1CCNC(=O)C1CCN(c2nc3ccccc3nc2C(F)(F)F)CC1
COC(=O)c1ccc(NC(=O)CCc2c(C)nn(-c3ccc(N4CCCC4)nn3)c2C)cc1
Cc1cc(C)cc(NC(=O)c2cnc3sc(N4CCCC4)nn3c2=O)c1
O=C(Cn1cnc2c(oc3ccccc32)c1=O)Nc1ccc(OC(F)(F)F)cc1
COc1ccccc1C(=O)OCc1cc(=O)n2nc(-c3cccs3)sc2n1
Cc1ccc(-c2nnc(SCc3ccccc3C)o2)cc1
CCN(CC)C(=O)CSc1nc2ccsc2c(=O)n1Cc1ccccc1Cl
COc1ccc(CCNCc2c(C(=O)O)c(C)n(Cc3cccc(C)c3)c2C)cc1OC
COc1ccc(-n2c(=O)c3c(c4cc(OC)ccc4n3C)n(Cc3cccc(C)c3)c2=O)cc1
COc1ccc(OC)c(CCNC(=O)CCCn2c(=O)c3cccn3c3cccnc32)c1
Cc1nn2c(=O)cc(COC(=O)c3cccc(NC(=O)COc4ccccc4Cl)c3)nc2s1
